The values below come from publication PMC11062922 (Nature Chemical Biology, 2023).

One test has as its system ABL1. Details: species or system human, MV4-11 + K-562 + COLO205 + SK-N-BE2 + OVCAR-8. The settings on record: read-out: apparent Kd, compound concentrations: 100 nM and 1000 nM (sheet 'Samples'), n = 1.
The subject of the next test is ABL2. On the set-up: species or system human, MV4-11 + K-562 + COLO205 + SK-N-BE2 + OVCAR-8. The settings on record: read-out: apparent Kd, compound concentrations: 100 nM and 1000 nM (sheet 'Samples'), n = 1.
In the next test the test system is BCR. Details: species or system human, MV4-11 + K-562 + COLO205 + SK-N-BE2 + OVCAR-8. The settings on record: read-out: apparent Kd, compound concentrations: 100 nM and 1000 nM (sheet 'Samples'), n = 1.
In the next test the test system is CLK1. On the set-up: species or system human, MV4-11 + K-562 + COLO205 + SK-N-BE2 + OVCAR-8. The following applies: read-out: apparent Kd, n = 1.
The test system of a further test is CLK4. On the set-up: species or system human, MV4-11 + K-562 + COLO205 + SK-N-BE2 + OVCAR-8. The following applies: read-out: apparent Kd; compound concentrations: 100 nM and 1000 nM (sheet 'Samples'), CATDS: 1.6424162942173099E-2; n = 1.
The subject of the next test is CSNK2A1;CSNK2A3. Details: species or system human, MV4-11 + K-562 + COLO205 + SK-N-BE2 + OVCAR-8. The settings on record: read-out: apparent Kd, n = 1.
The next test deals with CSNK2A2. On the set-up: species or system human, MV4-11 + K-562 + COLO205 + SK-N-BE2 + OVCAR-8. The settings on record: read-out: apparent Kd, n = 1.
The next test relates to FYN. Details: species or system human, MV4-11 + K-562 + COLO205 + SK-N-BE2 + OVCAR-8. The following applies: read-out: apparent Kd, compound concentrations: 100 nM and 1000 nM (sheet 'Samples'), n = 1.
A further test deals with HCK. On the set-up: species or system human, MV4-11 + K-562 + COLO205 + SK-N-BE2 + OVCAR-8. The settings on record: read-out: apparent Kd, compound concentrations: 100 nM and 1000 nM (sheet 'Samples'), n = 1.
In another test the test system is LCK. On the set-up: species or system human, MV4-11 + K-562 + COLO205 + SK-N-BE2 + OVCAR-8. The following applies: read-out: apparent Kd, compound concentrations: 100 nM and 1000 nM (sheet 'Samples'), n = 1.
The subject of a further test is PTK6. On the set-up: species or system human, MV4-11 + K-562 + COLO205 + SK-N-BE2 + OVCAR-8. The following applies: read-out: apparent Kd, n = 1.
Another test concerns the target Q6ZSR9 (human, UniProt Q6ZSR9). On the set-up: species or system MV4-11 + K-562 + COLO205 + SK-N-BE2 + OVCAR-8. The settings on record: read-out: apparent Kd; compound concentrations: 100 nM and 1000 nM (sheet 'Samples'), CATDS: 1.0084125464563E-2; n = 1.
Another test concerns RET. Details: species or system human, MV4-11 + K-562 + COLO205 + SK-N-BE2 + OVCAR-8. The settings on record: read-out: apparent Kd, compound concentrations: 100 nM and 1000 nM (sheet 'Samples'), n = 1.
Another test has as its system TNK1. On the set-up: species or system human, MV4-11 + K-562 + COLO205 + SK-N-BE2 + OVCAR-8. The settings on record: read-out: apparent Kd, compound concentrations: 100 nM and 1000 nM (sheet 'Samples'), n = 1.
In the next test the test system is YES1. Details: species or system human, MV4-11 + K-562 + COLO205 + SK-N-BE2 + OVCAR-8. The following applies: read-out: apparent Kd, n = 1.
Another test deals with GAK. Details: species or system human, MV4-11 + K-562 + COLO205 + SK-N-BE2 + OVCAR-8. The following applies: read-out: apparent Kd, compound concentrations: 100 nM and 1000 nM (sheet 'Samples'), n = 1.
The test system of a further test is RIPK2. On the set-up: species or system human, MV4-11 + K-562 + COLO205 + SK-N-BE2 + OVCAR-8. The following applies: read-out: apparent Kd, compound concentrations: 100 nM and 1000 nM (sheet 'Samples'), n = 1.
A further test concerns RIPK3. Details: species or system human, MV4-11 + K-562 + COLO205 + SK-N-BE2 + OVCAR-8. The following applies: read-out: apparent Kd, compound concentrations: 100 nM and 1000 nM (sheet 'Samples'), n = 1.
[1] abbreviates: compound concentrations:100 nM and 1000 nM (sheet 'Samples').

Where two headings read alike, the source gives them in different places.

Chain of Q6ZSR9 (Q6ZSR9 whole entry, looked up): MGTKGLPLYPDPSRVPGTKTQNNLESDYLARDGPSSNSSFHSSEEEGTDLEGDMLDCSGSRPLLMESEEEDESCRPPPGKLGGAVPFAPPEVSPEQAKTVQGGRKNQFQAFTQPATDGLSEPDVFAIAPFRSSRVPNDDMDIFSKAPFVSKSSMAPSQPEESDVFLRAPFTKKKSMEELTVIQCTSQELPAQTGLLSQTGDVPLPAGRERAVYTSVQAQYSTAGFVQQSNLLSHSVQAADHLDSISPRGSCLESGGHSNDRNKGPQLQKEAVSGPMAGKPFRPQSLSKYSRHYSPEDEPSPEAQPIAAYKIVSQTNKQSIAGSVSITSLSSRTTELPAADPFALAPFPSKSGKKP

Consider `CNC(=O)c1ccccc1Nc1nc(Nc2cccc(CS(C)(=O)=O)c2)ncc1C.O=CO` [GSK1520489A], for which the potency estimated from few doses in the test with ABL1 (CATDS: 1.34944121173274E-2) was 401 nM; in the test on ABL2 (CATDS: 1.36244790700583E-2) it was 389 nM; in the test on BCR (CATDS: 1.52044449937046E-2), 280 nM; with CLK1 (compound concentrations: 100 nM and 1000 nM (sheet 'Samples'), CATDS: 2.0431825511786902E-2), 131 nM; with CLK4 it was 226 nM; in the test with CSNK2A1;CSNK2A3 (compound concentrations: 100 nM and 1000 nM (sheet 'Samples'), CATDS: 1.12264805832196E-2), 773 nM. The potency estimated from few doses is 807 nM in the test with CSNK2A2 (compound concentrations: 100 nM and 1000 nM (sheet 'Samples'), CATDS: 1.1107914266042299E-2); 304 nM in the test on FYN (CATDS: 1.4785651294397E-2); 105 nM with HCK (CATDS: 2.2518734177974401E-2); 63 nM in the test with LCK (CATDS: 2.8625863065429399E-2); 19.7 nM in the test on PTK6 (compound concentrations: 100 nM and 1000 nM (sheet 'Samples'), CATDS: 5.57669232791278E-2); 1260 nM with Q6ZSR9. For the same compound, the potency estimated from few doses with RET (CATDS: 2.6340417566827701E-2) is 74.6 nM; in the test with TNK1 (CATDS: 3.8833580007227697E-2), 35.6 nM; with YES1 (compound concentrations: 100 nM and 1000 nM (sheet 'Samples'), CATDS: 2.28565858871594E-2) it was 101 nM.

Turning to `CN1CCN(Cc2ccc(-c3ccc4c(Nc5ccc(Oc6ccccn6)cc5)ccnc4c3)o2)CC1` [GW567140X], the potency estimated from few doses is 147 nM with ABL1 (CATDS: 9.3195013096343204E-2); 675 nM in the test with FYN (CATDS: 4.4615082678796297E-2); 1320 nM in the test on GAK (CATDS: 3.56871929379163E-2); 68.5 nM with HCK (CATDS: 0.15093661180131901); 557 nM in the test with LCK (CATDS: 4.8128660017474401E-2); 284 nM in the test with PTK6 (compound concentrations: 100 nM and 1000 nM (sheet 'Samples'), CATDS: 6.5275116077435802E-2). For the same compound, the potency estimated from few doses in the test with RIPK2 (CATDS: 0.141504972954966) was 75.4 nM; in the test on RIPK3 (CATDS: 4.8755783013644902E-2) it was 540 nM; with YES1 (compound concentrations: 100 nM and 1000 nM (sheet 'Samples'), CATDS: 6.0479326827192301E-2), 332 nM.

In the case of `O=S(=O)(CCOCc1ccc(-c2ccc3ncnc(Nc4ccc(OCc5cccc(F)c5)c(Cl)c4)c3c2)o1)c1ccccc1` [GW615311X], the potency estimated from few doses in the test with CSNK2A1;CSNK2A3 (compound concentrations: 100 nM and 1000 nM (sheet 'Samples'), CATDS: 2.30931474147829E-2) was 2130 nM; with FYN (CATDS: 3.12916843215739E-2) it was 1080 nM.

In the case of `CC(=O)N1CCN(c2ccc(Nc3nccc(-c4sc(C(C)C)nc4-c4cccc(NS(=O)(=O)c5ccccc5)c4)n3)cn2)CC1` [GSK1645872A], the potency estimated from few doses with ABL1 (CATDS: 2.9890665121479899E-2) was 746 nM; in the test with ABL2 (CATDS: 6.8030281480511795E-2), 166 nM; in the test with BCR (CATDS: 2.6881466096611999E-2), 991 nM; in the test on GAK (CATDS: 3.3630312969228401E-2), 566 nM; in the test with LCK (CATDS: 2.6338913401390801E-2), 1050 nM; with RIPK2 (CATDS: 3.4620572917050799E-2), 532 nM. The potency estimated from few doses was 381 nM in the test with RIPK3 (CATDS: 4.0939196436341502E-2); 364 nM with TNK1 (CATDS: 4.1915160463804002E-2); 324 nM in the test on YES1 (compound concentrations: 100 nM and 1000 nM (sheet 'Samples'), CATDS: 4.4721674656853803E-2).

Turning to `Nc1nc(N)c2nc(-c3ccccc3)[nH]c2n1` [SKF-12778], the potency estimated from few doses in the test on CLK1 (setting [1]) was 1150 nM; in the test on CSNK2A1;CSNK2A3 (setting [1]) it was 1350 nM; in the test with CSNK2A2 (setting [1]) it was 1100 nM; with PTK6 (setting [1]), 1150 nM; in the test on YES1 (setting [1]), 1040 nM.

In the case of `CC(C)c1nc(-c2cccc(NS(=O)(=O)c3c(F)cccc3F)c2F)c(-c2ccnc(Nc3ccc(N4CCOCC4)nc3)n2)s1` [GSK2008607A], the potency estimated from few doses is 706 nM in the test with ABL1 (CATDS: 2.52520437406713E-2); 101 nM with ABL2 (CATDS: 7.58086527625733E-2); 355 nM in the test on BCR (CATDS: 3.4777380085243399E-2); 1090 nM with FYN (CATDS: 2.15624347754024E-2); 378 nM in the test on GAK (CATDS: 3.3626459583734003E-2); 751 nM in the test with HCK (CATDS: 2.4637154538395101E-2). The potency estimated from few doses is 215 nM with LCK (CATDS: 4.60457501367081E-2); 241 nM in the test with RET (CATDS: 4.3035202568940403E-2); 82.7 nM in the test on TNK1 (CATDS: 8.7218482008179707E-2); 653 nM with YES1 (compound concentrations: 100 nM and 1000 nM (sheet 'Samples'), CATDS: 2.6088425735390001E-2).
